From PubChem BioAssay (Tox21)
“And” between values parts separate entries of the source, which are not always exact repeats. Equal values may be shown once. Results filed as inconclusive are left out. Entries that show only a call come without a potency. The source holds several records for some structures; these can differ, active in one and inactive in another. The source made the active and inactive calls. Unless noted, calls follow the shape of the dose curve; as a rule, active = well fitted curve in the direction sought with a large enough effect in the repeat runs; inconclusive = weak or mixed curves; inactive = no such curve, though single readings can be large; an effect the other way counts as inactive or inconclusive.

Tests used:
[1] = qHTS assay to identify aromatase inhibitors - cell viability counter screen (AID 743084);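 also: cells stimulated with testosterone during compound exposure; nearly all actives have a fitted effect of over 55% in size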; also: potency is read from the fitted curve at half-maximal effect
[2] = molecular target: Aryl hydrocarbon receptor (Homo sapiens) (UniProt P35869); assay: qHTS assay to identify small molecule that activate the aryl hydrocarbon receptor (AhR) signaling pathway (AID 743085); also: nearly all actives have a fitted effect of over 15% in size; also: potency is read from the fitted curve at half-maximal effect;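 as to activation: HG2L7.5c1 human HepG2 liver cells with stably integrated DRE-driven firefly reporter; series mostly up to about 70 µM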
Chain of Aryl hydrocarbon receptor (Homo sapiens) (P35869 whole entry, looked up): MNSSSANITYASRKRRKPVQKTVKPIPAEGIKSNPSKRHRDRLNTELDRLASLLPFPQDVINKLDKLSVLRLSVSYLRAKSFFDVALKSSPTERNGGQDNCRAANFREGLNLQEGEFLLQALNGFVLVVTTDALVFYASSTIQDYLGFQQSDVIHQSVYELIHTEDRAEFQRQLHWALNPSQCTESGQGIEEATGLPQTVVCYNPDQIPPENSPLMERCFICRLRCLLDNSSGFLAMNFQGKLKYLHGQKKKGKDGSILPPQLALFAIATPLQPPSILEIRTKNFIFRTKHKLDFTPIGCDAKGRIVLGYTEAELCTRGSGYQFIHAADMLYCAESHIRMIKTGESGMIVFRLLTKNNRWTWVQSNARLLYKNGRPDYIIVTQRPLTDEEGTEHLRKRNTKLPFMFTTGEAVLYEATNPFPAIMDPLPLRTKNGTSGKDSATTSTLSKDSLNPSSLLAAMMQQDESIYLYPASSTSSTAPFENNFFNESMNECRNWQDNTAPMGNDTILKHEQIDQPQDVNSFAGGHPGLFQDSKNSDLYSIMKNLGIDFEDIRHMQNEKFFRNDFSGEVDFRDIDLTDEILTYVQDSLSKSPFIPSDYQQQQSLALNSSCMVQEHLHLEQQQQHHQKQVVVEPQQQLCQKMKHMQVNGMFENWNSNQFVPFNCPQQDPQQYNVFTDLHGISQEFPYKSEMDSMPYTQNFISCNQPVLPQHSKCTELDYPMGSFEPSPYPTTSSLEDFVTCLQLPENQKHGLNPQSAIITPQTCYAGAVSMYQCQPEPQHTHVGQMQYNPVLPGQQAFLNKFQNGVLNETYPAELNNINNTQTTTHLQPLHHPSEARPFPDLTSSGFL
Procedure, shortened: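 AhR agonist activity is inferred from enhanced light output of a DRE-controlled firefly luciferase reporter in HepG2 cells, measured with ONE-Glo following 24 h treatment at 37C.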

[3] = qHTS assay to identify small molecule that activate the aryl hydrocarbon receptor (AhR) signaling pathway - cell viability counter screen (AID 743086);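 also: HepG2 liver cells carrying the AhR DRE luciferase reporter; series mostly up to about 70 µM; nearly all actives have a fitted effect of over 45% in size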
Procedure, shortened: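 Cytotoxicity counter screen: CellTiter-Fluor signal (30 min, 37 C) in 4000 HepG2 cells/well carrying the DRE-luciferase reporter, following 24 h compound exposure at 37 C.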

[4] = molecular target: Peroxisome proliferator-activated receptor gamma (Homo sapiens) (UniProt P37231); assay: qHTS assay to identify small molecule agonists of the peroxisome proliferator-activated receptor gamma (PPARg) signaling pathway (AID 743094; active = well fitted activation curve with a large enough effect in the signal ratio in the repeat runs, not every such curve was filed as active; the % refers to the signal ratio)
Chain of Peroxisome proliferator-activated receptor gamma (Homo sapiens) (P37231 whole entry, looked up): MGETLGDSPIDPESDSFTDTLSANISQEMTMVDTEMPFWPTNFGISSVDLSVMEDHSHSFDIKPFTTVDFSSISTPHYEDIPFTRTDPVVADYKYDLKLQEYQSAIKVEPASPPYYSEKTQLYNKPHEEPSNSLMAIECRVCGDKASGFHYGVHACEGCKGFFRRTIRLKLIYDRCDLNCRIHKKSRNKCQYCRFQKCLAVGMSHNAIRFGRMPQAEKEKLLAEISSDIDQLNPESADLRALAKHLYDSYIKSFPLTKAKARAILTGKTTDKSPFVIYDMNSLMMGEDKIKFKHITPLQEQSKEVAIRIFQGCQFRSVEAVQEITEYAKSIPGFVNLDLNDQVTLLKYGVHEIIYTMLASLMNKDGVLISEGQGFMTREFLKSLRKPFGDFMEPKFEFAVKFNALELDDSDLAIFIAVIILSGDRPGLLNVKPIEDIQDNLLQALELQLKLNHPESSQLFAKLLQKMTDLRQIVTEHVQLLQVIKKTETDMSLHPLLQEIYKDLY
Procedure, shortened: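 HEK293H PPARg-bla cells, 5 h settle at 37C/5% CO2; compound (DMSO) 17 h, 37C; B/G FRET substrate 1 h RT; fluorescence intensity read-out. qHTS format.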

[5] = qHTS assay to identify small molecule antagonists of the peroxisome proliferator-activated receptor gamma (PPARg) signaling pathway - cell viability counter screen (AID 743194); also: nearly all actives have a fitted effect of over 55% in size
Procedure, shortened: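 Viability was measured as CellTiter-Glo luminescence in GeneBLAzer PPARg UAS-bla HEK293H cells. These cells had been exposed 17 h at 37 C to compounds together with rosiglitazone at 50 nM final, with the beta-lactamase readout taken in the same wells.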

[6] = qHTS assay for small molecule agonists of the antioxidant response element (ARE) signaling pathway (AID 743202; active = well fitted activation curve with a large enough effect in the signal ratio in the repeat runs, not every such curve was filed as active; the % refers to the signal ratio; also: potency is read from the fitted curve at half-maximal effect)
Procedure, shortened: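 Beta-lactamase reporter activity, read as fluorescence intensity, reflects ARE/Nrf2 pathway induction in HepG2 cells after 16 h compound exposure at 37 C; substrate loading was 2 h at room temperature.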

[7] = qHTS assay for small molecule agonists of the antioxidant response element (ARE) signaling pathway - cell viability counter screen (AID 743203; calls by dose curve; also: nearly all actives have a fitted effect of over 55% in size; also: potency is read from the fitted curve at half-maximal effect)
Procedure, shortened: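 Luminescence read-out (CellTiter-Glo, 30 min at room temperature) measured cell viability in the same wells as the ARE beta-lactamase reporter. HepG2 ARE-bla cells were treated with compounds for 16 hrs at 37C/5% CO2.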

[8] = qHTS assay for small molecule activators of the heat shock response signaling pathway - cell viability counter screen (AID 743209); also: nearly all actives have a fitted effect of over 50% in size; also: potency is read from the fitted curve at half-maximal effect
Procedure, shortened: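 HSE-bla HeLa; 1500 cells/well; overnight 37 C, 5% CO2; compound 5 h 37 C; LiveBLAzer B/G substrate 2.5 h RT; CellTiter-Glo 30 min RT; luminescence.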

[9] = qHTS assay to identify small molecule agonists of the peroxisome proliferator-activated receptor delta (PPARd) signaling pathway - cell viability counter screen (AID 743211); also: nearly all actives have a fitted effect of over 55% in size
Procedure, shortened: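 qHTS cell viability: PPARd-bla HEK293H; 17 h cpd, 37C; CellTiter-Glo, luminescence at 30 min RT.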

[10] = molecular target: Peroxisome proliferator-activated receptor delta (Homo sapiens) (UniProt Q03181); assay: qHTS assay to identify small molecule agonists of the peroxisome proliferator-activated receptor delta (PPARd) signaling pathway (AID 743212; calls by dose curve)
Chain of Peroxisome proliferator-activated receptor delta (Homo sapiens) (Q03181 whole entry, looked up): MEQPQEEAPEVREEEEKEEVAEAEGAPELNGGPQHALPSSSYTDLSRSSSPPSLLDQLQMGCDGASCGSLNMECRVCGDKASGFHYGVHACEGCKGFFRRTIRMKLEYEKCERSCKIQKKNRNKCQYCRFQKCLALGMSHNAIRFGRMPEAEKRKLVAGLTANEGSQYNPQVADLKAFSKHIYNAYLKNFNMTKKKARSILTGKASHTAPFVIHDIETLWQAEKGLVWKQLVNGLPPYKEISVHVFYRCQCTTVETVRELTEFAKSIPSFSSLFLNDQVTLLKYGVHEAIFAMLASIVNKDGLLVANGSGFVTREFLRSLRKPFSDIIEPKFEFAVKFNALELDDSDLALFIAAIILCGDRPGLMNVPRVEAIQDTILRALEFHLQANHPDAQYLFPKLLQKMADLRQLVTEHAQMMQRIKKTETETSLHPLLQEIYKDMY
Procedure, shortened: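 Steps: seed PPARd-bla HEK293H cells; incubate 5 h, 37 C, 5% CO2; add compounds in DMSO; incubate, 37 C; add LiveBLAzer B/G FRET substrate; hold 2 h at room temperature; measure fluorescence.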

[11] = qHTS assay to identify small molecule antagonists of the peroxisome proliferator-activated receptor delta (PPARd) signaling pathway - cell viability counter screen (AID 743213); also: nearly all actives have a fitted effect of over 50% in size
Procedure, shortened: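 PPARd-bla HEK293H cells (3000/well) got compound plus 300 nM L165041 agonist for 17 h at 37 C. Viability in the same wells came from CellTiter-Glo luminescence after 30 min at room temperature.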

[12] = molecular target: Peroxisome proliferator-activated receptor delta (Homo sapiens) (UniProt Q03181); assay: qHTS assay to identify small molecule antagonists of the peroxisome proliferator-activated receptor delta (PPARd) signaling pathway (AID 743215; active = well fitted inhibition curve with a large enough effect in the signal ratio in the repeat runs, not every such curve was filed as active; the % refers to the signal ratio;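 also: cells stimulated with agonist L165041 at 300 nM final during compound exposure; series mostly up to about 62 µM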)
Procedure, shortened: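 HEK293H GeneBLAzer PPARd UAS-bla reporter cells; cpd + L165041 300 nM final, 17 h 37 C; LiveBLAzer B/G FRET substrate 2 h RT; fluorescence intensity read-out. Antagonist mode.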

[13] = molecular target: Bile acid receptor (Homo sapiens) (UniProt Q96RI1); assay: qHTS assay to identify small molecule antagonists of the farnesoid-X-receptor (FXR) signaling pathway (AID 743217; active = well fitted inhibition curve with a large enough effect in the signal ratio in the repeat runs, not every such curve was filed as active; the % refers to the signal ratio)
Chain of Bile acid receptor (Homo sapiens) (Q96RI1 whole entry, looked up): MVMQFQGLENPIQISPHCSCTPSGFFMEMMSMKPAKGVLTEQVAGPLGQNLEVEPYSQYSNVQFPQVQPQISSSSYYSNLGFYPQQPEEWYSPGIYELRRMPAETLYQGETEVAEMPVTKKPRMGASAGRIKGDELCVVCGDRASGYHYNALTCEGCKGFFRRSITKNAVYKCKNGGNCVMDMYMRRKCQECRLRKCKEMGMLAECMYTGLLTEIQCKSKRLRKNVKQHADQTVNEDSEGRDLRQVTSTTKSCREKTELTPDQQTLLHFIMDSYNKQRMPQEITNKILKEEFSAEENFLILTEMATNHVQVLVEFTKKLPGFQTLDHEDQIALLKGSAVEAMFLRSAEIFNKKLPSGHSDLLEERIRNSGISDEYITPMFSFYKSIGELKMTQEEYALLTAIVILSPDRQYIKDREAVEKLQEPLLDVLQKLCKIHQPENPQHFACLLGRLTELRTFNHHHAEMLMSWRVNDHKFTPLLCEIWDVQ
Procedure, shortened: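 Read-out: beta-lactamase FRET fluorescence (LiveBLAzer B/G substrate, 2 h, room temperature) in GeneBLAzer FXR-UAS-bla HEK 293T cells. Compounds were co-dosed with 50 uM chenodeoxycholic acid (final) and incubated 16 h at 37 °C.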

[14] = qHTS assay to identify small molecule agonists of the farnesoid-X-receptor (FXR) signaling pathway - cell viability counter screen (AID 743218); also: nearly all actives have a fitted effect of over 45% in size
Procedure, shortened: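 Luminescence from CellTiter-Glo, read after 30 min at RT, reports viability of GeneBLAzer FXR-UAS-bla HEK 293T cells treated 16 h with compounds in the wells used for the beta-lactamase reporter.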

[15] = molecular target: Bile acid receptor (Homo sapiens) (UniProt Q96RI1); assay: qHTS assay to identify small molecule agonists of the farnesoid-X-receptor (FXR) signaling pathway (AID 743220; active = well fitted activation curve with a large enough effect in the signal ratio in the repeat runs, not every such curve was filed as active; the % refers to the signal ratio)
Procedure, shortened: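 FXR-UAS-bla HEK 293T cells carrying a UAS-driven beta-lactamase reporter were plated for 5 h at 37C/5% CO2, then exposed to DMSO-dissolved Tox21 10K compounds for 16 h at 37C. A LiveBLAzer B/G FRET substrate was loaded for 2 h at room temperature before fluorescence reading.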

[16] = molecular target: Vitamin D3 receptor (Homo sapiens) (UniProt P11473); assay: qHTS assay to identify small molecule agonists of the vitamin D receptor (VDR) signaling pathway (AID 743222; calls by dose curve)
Chain of Vitamin D3 receptor (Homo sapiens) (P11473 whole entry, looked up): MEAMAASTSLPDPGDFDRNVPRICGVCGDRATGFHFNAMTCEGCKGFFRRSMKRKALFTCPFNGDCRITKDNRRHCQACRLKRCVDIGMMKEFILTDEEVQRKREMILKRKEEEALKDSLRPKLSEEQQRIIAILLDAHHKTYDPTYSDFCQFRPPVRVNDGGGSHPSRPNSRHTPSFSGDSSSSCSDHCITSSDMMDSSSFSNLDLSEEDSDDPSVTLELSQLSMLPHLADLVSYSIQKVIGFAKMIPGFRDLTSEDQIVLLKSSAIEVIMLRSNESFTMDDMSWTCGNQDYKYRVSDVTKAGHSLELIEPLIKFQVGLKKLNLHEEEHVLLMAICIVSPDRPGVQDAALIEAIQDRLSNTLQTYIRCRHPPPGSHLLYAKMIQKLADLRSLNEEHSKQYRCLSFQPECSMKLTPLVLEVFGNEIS
Procedure, shortened: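 Beta-lactamase reporter readout (LiveBLAzer B/G FRET, 2 h RT) in VDR-bla cells after 16 h compound treatment at 37C, 5% CO2; cells pre-incubated 4 h before pin transfer of DMSO solutions.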

[17] = molecular target: Vitamin D3 receptor (Homo sapiens) (UniProt P11473); assay: qHTS assay to identify small molecule antagonists of the vitamin D receptor (VDR) signaling pathway (AID 743223; active = well fitted inhibition curve with a large enough effect in the signal ratio in the repeat runs, not every such curve was filed as active; the % refers to the signal ratio)
Procedure, shortened: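 Reporter line VDR-bla; stimulus 1alpha,25-(OH)2 vitamin D3, 3 nM final; compound co-addition, 16 h 37C/5% CO2; LiveBLAzer B/G substrate 2 h RT; fluorescence intensity.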

[18] = qHTS assay to identify small molecule antagonists of the farnesoid-X-receptor (FXR) signaling pathway - cell viability counter screen (AID 743221; active = well fitted cell-killing curve with a large enough effect in the repeat runs, not every such curve was filed as active; also: nearly all actives have a fitted effect of over 50% in size)
Procedure, shortened: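 After a 5 h settling period, FXR-bla HEK 293T cells receive compound and chenodeoxycholic acid (50 uM final) and incubate 16 h at 37 C; CellTiter-Glo luminescence, read after 30 min at room temperature, reports cell viability.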

[19] = molecular target: Peroxisome proliferator-activated receptor gamma (Homo sapiens) (UniProt P37231); assay: qHTS assay to identify small molecule antagonists of the peroxisome proliferator-activated receptor gamma (PPARg) signaling pathway (AID 743191; calls by dose curve; also: series mostly up to about 63 µM; nearly all actives have a fitted effect of over 30% in size)
Procedure, shortened: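 Beta-lactamase reporter under UAS control in HEK293H PPARg-bla cells; compound treatment 17 h at 37C. Read-out: fluorescence intensity after 1 h room-temperature incubation with LiveBLAzer B/G FRET substrate.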

[20] = qHTS assay for small molecule activators of the heat shock response signaling pathway (AID 743210; active = well fitted activation curve with a large enough effect in the signal ratio in the repeat runs, with a control signal flat, not every such curve was filed as active; the % refers to the signal ratio;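 also: HeLa cells with beta-lactamase reporter driven by heat shock elements; series mostly up to about 63 µM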)
Procedure, shortened: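 Fluorescence from a cleaved B/G FRET substrate (2.5 h, room temp) reports HSE-driven beta-lactamase in HeLa cells treated 5 h at 37 C with DMSO-dissolved compounds.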

Compound	Potency [1]	Potency [2]	Potency [3]	outcome [4]	Potency [5]	Potency [6]	Potency [7]	Potency [8]	Potency [9]	outcome [10]	Potency [11]	outcome [12]	Potency [13]	Potency [14]	outcome [15]	outcome [16]	outcome [17]	Potency [18]	Potency [19]	outcome [20]
CCCCCCCCCCCCO	inactive	inactive	inactive	inactive	inactive	inactive	inactive	inactive	inactive	inactive	inactive	inactive	inactive	inactive	inactive	inactive	inactive			
CCCCCCCC/C=C\CCCCCCCC(=O)O	inactive	inactive	inactive	inactive	inactive	inactive	inactive	inactive and 34.7 µM (active)	inactive	inactive	inactive	inactive	inactive	inactive	inactive			inactive		
c1ccc2ncccc2c1	inactive	inactive	inactive	inactive	inactive	inactive	inactive	inactive	inactive	inactive	inactive	inactive		inactive				inactive	inactive	inactive
O=C(O)c1cc(=O)[nH]c(=O)[nH]1	inactive	inactive	inactive	inactive	inactive	inactive	inactive	inactive	inactive	inactive	inactive	inactive		inactive				inactive		
O=C(O)CCCCCCCCCCCC(=O)O	inactive	inactive	inactive	inactive	inactive	inactive	inactive	inactive	inactive	inactive	inactive	inactive	inactive	inactive	inactive	inactive	inactive	inactive	inactive	inactive
Cc1ccc2c(c1)C(=O)OC2=O	inactive	inactive	inactive	inactive	inactive	inactive	inactive	inactive	inactive	inactive	inactive	inactive		inactive		inactive	inactive			inactive
Nc1ccc(N)c(Cl)c1	61 µM (active) and inactive	54.4 µM (active) and 15.4 µM (active)	inactive		inactive	27.3 µM (active)	68.5 µM (active) and inactive	inactive	inactive	inactive	inactive	inactive		inactive		inactive		inactive		
NCCOCCO	inactive	inactive	inactive		inactive	inactive	inactive	inactive	inactive	inactive	inactive	inactive	inactive	inactive	inactive	inactive	inactive	inactive		
